Measurements as given in PubChem BioAssay (EPA / NIEHS).
Results filed as inconclusive are left out. Active and inactive are the calls of the source. The calls were made as follows: active = hit-call score of the fitted dose curve at least 0.9, where 1 is the maximum; inconclusive = response in the unintended direction; inactive = score below 0.9.

Key:
[1] = molecular target: sheep Cyclooxygenase-1 (Cox1), PTGS1 (gene 443551) (UniProt P05979); experiment: NVS_ENZ_oCOX1: NovaScreen (NVS) Enzymatic Assay for sheep Cyclooxygenase-1 (Cox1) (AID 2283239);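 also: actives reduce cyclooxygenase activity so potencies are for inhibitors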
How it was run: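 Cell-free colorimetric assay of enzyme activity in a native extract of ovine seminal vesicles. Absorbance was read 0.66 hour after compound addition. Loss of signal relative to the DMSO negative control was scored, with actives from the 25 uM duplicate primary screen retested in concentration series.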

[2] = molecular target: guinea pig Opioid, Kappa 1 Receptor (OpiateK), OPRK1 (gene 100135587) (UniProt P41144); experiment: NVS_GPCR_gOpiateK: NovaScreen (NVS) G Protein-Coupled Receptor Assay for guinea pig Opioid, Kappa 1 Receptor (OpiateK) (AID 2283252);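 also: radioligand displacement from kappa opioid receptor in guinea pig cerebellar membranes; active means reduced radioligand binding relative to DMSO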
How it was run: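 Guinea pig cerebellar membranes were incubated with a radioligand for 2 h after compound addition; bound radioactivity was read by filter-based scintillation counting. Loss of specific binding relative to DMSO baseline defined activity; primary screen at 25 uM in duplicate.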

[3] = molecular target: guinea pig Leukotriene D4 Receptor (LTD4), CYSLTR1 (gene 100135514) (UniProt Q2NNR5); experiment: NVS_GPCR_gLTD4: NovaScreen (NVS) G Protein-Coupled Receptor Assay for guinea pig Leukotriene D4 Receptor (LTD4) (AID 2283248)
How it was run: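 Radioligand displacement on guinea pig lung membranes, 1 h incubation, filtration and scintillation counting; DMSO as negative control. Duplicate 25 uM primary screen, then singleton concentration-response up to 50 uM.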

[4] = molecular target: human Sirtuin 3 (SIRT3), SIRT3 (gene 23410) (UniProt Q9NTG7); experiment: NVS_ENZ_hSIRT3: NovaScreen (NVS) Enzymatic Assay for human Sirtuin 3 (SIRT3) (AID 2283222)
How it was run: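 Cell-free enzyme assay with recombinant protein and fluorescent substrate, product separated by electrophoretic mobility shift; read 1 hour after dosing. Screened in duplicate at 25 uM, then singleton concentration-response up to 50 uM; loss of signal versus DMSO.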

[5] = molecular target: rabbit Imidazoline 2 Central (I2C), CKB (gene 100009085) (UniProt P00567); experiment: NVS_ENZ_rabI2C: NovaScreen (NVS) Enzymatic Assay for rabbit Imidazoline 2 Central (I2C) (AID 2283228)
How it was run: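 Rabbit brain membranes, cell-free; readout by filter-based scintillation counting 1.5 hours after dosing, loss of signal vs DMSO. Initial duplicate test at 25 uM, then concentration-response with 50 uM top concentration.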

[6] = molecular target: bovine Dopamine Receptor (DR), Non-selective Binding, DRD1 (gene 281125) (UniProt Q95136); experiment: NVS_GPCR_bDR_NonSelective: NovaScreen (NVS) G Protein-Coupled Receptor Assay for bovine Dopamine Receptor (DR), Non-selective Binding (AID 2283241)
How it was run: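 Bovine striatal membranes; radioligand displacement read by filtration and scintillation counting 1 h after dosing, loss of signal vs DMSO. Screened in duplicate at 25 uM, then concentration-response for hits.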

[7] = NVS_GPCR_bNPY_NonSelective: NovaScreen (NVS) G Protein-Coupled Receptor Assay for bovine Neuropeptide Y (NPY) Receptor, Non-selective Binding (AID 2283245)
How it was run: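 Bovine hippocampal membranes incubated 1 hour with radioligand and test chemical. Bound ligand measured by filter-based scintillation counting. Single-concentration screen at 25 uM in duplicate, then concentration-response up to 50 uM.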

[8] = test system: guinea pig Muscarinic, Peripheral (Mperiperal) Receptor, Non-selective Binding, gene 100379235; experiment: NVS_GPCR_gMPeripheral_NonSelective: NovaScreen (NVS) G Protein-Coupled Receptor Assay for guinea pig Muscarinic, Peripheral (Mperiperal) Receptor, Non-selective Binding (AID 2283250)
How it was run: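 Guinea pig bladder membranes, radioligand binding read 1 h after dosing by filter scintillation counting; loss of signal vs DMSO. Primary duplicate screen at 25 uM, then concentration-response up to 50 uM.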

[9] = molecular target: human Serotonin, 5-Hydroxytryptamine Receptor 5A (5HT5A), HTR5A (gene 3361) (UniProt P47898); experiment: NVS_GPCR_h5HT5A: NovaScreen (NVS) G Protein-Coupled Receptor Assay for human Serotonin, 5-Hydroxytryptamine Receptor 5A (5HT5A) (AID 2283251)
How it was run: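 Cell-free radioligand displacement binding on HEK293-derived membrane protein, 1 h incubation, filter-based scintillation counting. Primary screen in duplicate at 25 uM, actives followed in concentration series; loss of signal fitted versus DMSO.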

[10] = molecular target: human Serotonin, 5-Hydroxytryptamine Receptor 6 (5HT6), HTR6 (gene 3362) (UniProt P50406); experiment: NVS_GPCR_h5HT6: NovaScreen (NVS) G Protein-Coupled Receptor Assay for human Serotonin, 5-Hydroxytryptamine Receptor 6 (5HT6) (AID 2283253)
How it was run: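 Radioligand binding to 5HT6 in HEK293-derived membranes, cell-free, 1 h after dosing; bound ligand measured by filter-based scintillation counting. Primary screen in duplicate at 25 uM; actives retested in concentration series.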

[11] = molecular target: human Serotonin, 5-Hydroxytryptamine Receptor 7 (5HT7), HTR7 (gene 3363) (UniProt P34969); experiment: NVS_GPCR_h5HT7: NovaScreen (NVS) G Protein-Coupled Receptor Assay for human Serotonin, 5-Hydroxytryptamine Receptor 7 (5HT7) (AID 2283255);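 also: hits reduce specific radioligand binding relative to DMSO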
How it was run: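 Radioligand displacement on membranes from CHO cells expressing human 5HT7, 1 h incubation, filter-based scintillation counting. Primary screen used a single 25 uM concentration in duplicate; actives were followed up in concentration series.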

[12] = molecular target: human Adrenergic, Alpha 2c Receptor (Adra2C), ADRA2C (gene 152) (UniProt P18825); experiment: NVS_GPCR_hAdra2C: NovaScreen (NVS) G Protein-Coupled Receptor Assay for human Adrenergic, Alpha 2c Receptor (Adra2C) (AID 2283259)
How it was run: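 Radioligand binding on Sf9-expressed receptor membranes, 1 h after chemical dosing, filter-based scintillation read-out. Loss of binding fitted positively versus DMSO; primary duplicate screen at 25 uM, actives retested in concentration series.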

[13] = molecular target: human Tropomyosin Receptor Kinase A (TRKA), NTRK1 (gene 4914) (UniProt P04629); experiment: NVS_ENZ_hTrkA: NovaScreen (NVS) Enzymatic Assay for human Tropomyosin Receptor Kinase A (TRKA) (AID 2283224)
How it was run: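 Recombinant human TrkA activity read after 1 h by fluorescence with electrophoretic mobility shift separating substrate and product. Primary screen in duplicate at 25 uM; actives were rerun in concentration-response up to 50 uM. Loss of signal versus DMSO.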

[14] = molecular target: human Vascular Endothelial Growth Factor Receptor 2 (VEGFR2), KDR (gene 3791) (UniProt P35968); experiment: NVS_ENZ_hVEGFR2: NovaScreen (NVS) Enzymatic Assay for human Vascular Endothelial Growth Factor Receptor 2 (VEGFR2) (AID 2283230)
How it was run: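 Cell-free recombinant VEGFR2 kinase, fluorescent substrate with electrophoretic mobility-shift separation; read 1 h after dosing. Screened at 25 uM in duplicate, hits to concentration-response up to 50 uM; loss-of-signal versus DMSO.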

[15] = molecular target: human Adenosine A1 Receptor (AdoRA1), ADORA1 (gene 134) (UniProt P30542); experiment: NVS_GPCR_hAdoRA1: NovaScreen (NVS) G Protein-Coupled Receptor Assay for human Adenosine A1 Receptor (AdoRA1) (AID 2283254)
How it was run: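 Each chemical is first tested twice at 25 uM, actives later in dilution series, against a radioligand bound to human cortex membranes; after 1 h, filter-retained counts are compared with DMSO controls, lower signal indicating displacement.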

[16] = molecular target: human Adenosine A2a Receptor (AdoRA2a), ADORA2A (gene 135) (UniProt P29274); experiment: NVS_GPCR_hAdoRA2a: NovaScreen (NVS) G Protein-Coupled Receptor Assay for human Adenosine A2a Receptor (AdoRA2a) (AID 2283256)
How it was run: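 Cell-free radioligand binding on membranes from HEK293 expressing the receptor; competitive displacement read 1.5 h after dosing by filter-based scintillation counting. Primary screen in duplicate at 25 uM; actives followed in concentration series, with DMSO as baseline.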

[17] = molecular target: human Adrenergic, Alpha 2A Receptor (Adra2A), ADRA2A (gene 150) (UniProt P08913); experiment: NVS_GPCR_hAdra2A: NovaScreen (NVS) G Protein-Coupled Receptor Assay for human Adrenergic, Alpha 2A Receptor (Adra2A) (AID 2283257)
How it was run: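 Radioligand filter-binding was run on HT29-derived membranes, cell-free, read by scintillation counting 1 h after dosing. Primary screening was in duplicate at 25 uM, with concentration series in follow-up. Loss of signal versus DMSO indicates displacement.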

[18] = molecular target: human Adrenergic, Beta 1 Receptor (Adrb1), ADRB1 (gene 153) (UniProt P08588); experiment: NVS_GPCR_hAdrb1: NovaScreen (NVS) G Protein-Coupled Receptor Assay for human Adrenergic, Beta 1 Receptor (Adrb1) (AID 2283258)
How it was run: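 Cell-free radioligand displacement on receptor from human neuroepithelioma cells; 2 h after dosing, filter-based scintillation counting. Primary screen in duplicate at 25 uM, actives retested in concentration series; loss of signal vs DMSO baseline.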

[19] = molecular target: Beta-2 adrenergic receptor (Homo sapiens) (UniProt P07550); experiment: NVS_GPCR_hAdrb2: NovaScreen (NVS) G Protein-Coupled Receptor Assay for human Adrenergic, Beta 2 Receptor (Adrb2) (AID 2283261)
How it was run: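 Filter-based radioligand binding using receptor prepared from CHO cells, 1 h incubation, scintillation counting. Primary screen in duplicate at 25 uM, actives retested in concentration series; loss of binding relative to DMSO.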

Sequence of guinea pig Leukotriene D4 Receptor (LTD4), CYSLTR1 (gene 100135514) (Q2NNR5 whole entry, looked up): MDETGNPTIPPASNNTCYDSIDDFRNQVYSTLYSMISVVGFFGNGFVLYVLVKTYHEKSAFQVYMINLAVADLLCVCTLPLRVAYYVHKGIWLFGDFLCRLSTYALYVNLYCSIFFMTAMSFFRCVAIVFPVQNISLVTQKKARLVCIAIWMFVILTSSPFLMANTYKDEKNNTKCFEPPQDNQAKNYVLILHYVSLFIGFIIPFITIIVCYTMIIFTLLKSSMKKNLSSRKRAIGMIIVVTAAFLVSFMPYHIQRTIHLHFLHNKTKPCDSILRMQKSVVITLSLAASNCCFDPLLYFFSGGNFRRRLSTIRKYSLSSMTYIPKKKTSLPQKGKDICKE
Sequence of sheep Cyclooxygenase-1 (Cox1), PTGS1 (gene 443551) (P05979 whole entry, looked up): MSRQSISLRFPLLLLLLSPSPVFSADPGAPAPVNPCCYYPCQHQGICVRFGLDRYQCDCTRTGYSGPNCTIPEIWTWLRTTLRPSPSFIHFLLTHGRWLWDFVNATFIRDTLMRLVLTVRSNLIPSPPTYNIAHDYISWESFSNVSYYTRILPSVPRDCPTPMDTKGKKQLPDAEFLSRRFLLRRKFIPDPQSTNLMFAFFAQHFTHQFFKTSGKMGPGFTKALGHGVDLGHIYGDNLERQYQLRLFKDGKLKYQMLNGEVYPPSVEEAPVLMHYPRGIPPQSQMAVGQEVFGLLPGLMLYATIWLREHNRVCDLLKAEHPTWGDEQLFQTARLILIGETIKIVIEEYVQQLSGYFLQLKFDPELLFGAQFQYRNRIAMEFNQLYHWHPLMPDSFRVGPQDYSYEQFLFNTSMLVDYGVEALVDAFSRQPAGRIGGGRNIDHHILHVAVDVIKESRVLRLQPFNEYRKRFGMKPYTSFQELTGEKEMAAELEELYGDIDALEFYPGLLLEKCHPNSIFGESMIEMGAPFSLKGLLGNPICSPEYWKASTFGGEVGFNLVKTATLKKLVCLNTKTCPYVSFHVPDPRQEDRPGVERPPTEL
Sequence of guinea pig Opioid, Kappa 1 Receptor (OpiateK), OPRK1 (gene 100135587) (P41144 whole entry, looked up): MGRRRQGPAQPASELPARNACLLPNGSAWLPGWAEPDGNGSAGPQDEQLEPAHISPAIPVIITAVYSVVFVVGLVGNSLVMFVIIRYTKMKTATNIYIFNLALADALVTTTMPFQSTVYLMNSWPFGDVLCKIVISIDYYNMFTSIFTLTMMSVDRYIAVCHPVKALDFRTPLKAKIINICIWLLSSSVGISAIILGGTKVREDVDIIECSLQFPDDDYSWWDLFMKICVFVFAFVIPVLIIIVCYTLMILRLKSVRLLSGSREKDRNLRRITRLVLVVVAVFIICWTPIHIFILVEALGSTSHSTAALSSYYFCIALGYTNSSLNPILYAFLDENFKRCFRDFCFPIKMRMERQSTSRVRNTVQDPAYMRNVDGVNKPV
Sequence of human Serotonin, 5-Hydroxytryptamine Receptor 7 (5HT7), HTR7 (gene 3363) (P34969 whole entry, looked up): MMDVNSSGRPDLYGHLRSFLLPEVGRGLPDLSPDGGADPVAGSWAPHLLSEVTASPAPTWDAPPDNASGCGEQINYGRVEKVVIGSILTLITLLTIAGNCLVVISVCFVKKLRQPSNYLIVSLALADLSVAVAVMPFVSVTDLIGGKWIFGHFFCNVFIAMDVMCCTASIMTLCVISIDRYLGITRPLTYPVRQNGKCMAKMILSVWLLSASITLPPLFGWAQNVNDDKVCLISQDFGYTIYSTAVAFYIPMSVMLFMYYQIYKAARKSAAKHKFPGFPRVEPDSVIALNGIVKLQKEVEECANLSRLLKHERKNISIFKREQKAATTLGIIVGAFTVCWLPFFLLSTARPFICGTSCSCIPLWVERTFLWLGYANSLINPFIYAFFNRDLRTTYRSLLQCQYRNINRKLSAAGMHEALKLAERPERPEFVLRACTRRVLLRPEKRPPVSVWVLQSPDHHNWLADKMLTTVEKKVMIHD
Sequence of human Serotonin, 5-Hydroxytryptamine Receptor 5A (5HT5A), HTR5A (gene 3361) (P47898 whole entry, looked up): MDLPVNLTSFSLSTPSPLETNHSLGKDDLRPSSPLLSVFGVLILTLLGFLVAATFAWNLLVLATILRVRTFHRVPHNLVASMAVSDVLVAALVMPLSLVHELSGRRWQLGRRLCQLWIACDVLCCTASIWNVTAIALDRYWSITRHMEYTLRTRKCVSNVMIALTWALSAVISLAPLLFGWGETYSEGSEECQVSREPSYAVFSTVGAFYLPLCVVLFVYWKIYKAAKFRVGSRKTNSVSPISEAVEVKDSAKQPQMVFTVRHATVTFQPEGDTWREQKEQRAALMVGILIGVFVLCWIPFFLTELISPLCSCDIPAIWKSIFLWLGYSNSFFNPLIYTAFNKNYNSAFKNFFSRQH
Sequence of bovine Dopamine Receptor (DR), Non-selective Binding, DRD1 (gene 281125) (Q95136 whole entry, looked up): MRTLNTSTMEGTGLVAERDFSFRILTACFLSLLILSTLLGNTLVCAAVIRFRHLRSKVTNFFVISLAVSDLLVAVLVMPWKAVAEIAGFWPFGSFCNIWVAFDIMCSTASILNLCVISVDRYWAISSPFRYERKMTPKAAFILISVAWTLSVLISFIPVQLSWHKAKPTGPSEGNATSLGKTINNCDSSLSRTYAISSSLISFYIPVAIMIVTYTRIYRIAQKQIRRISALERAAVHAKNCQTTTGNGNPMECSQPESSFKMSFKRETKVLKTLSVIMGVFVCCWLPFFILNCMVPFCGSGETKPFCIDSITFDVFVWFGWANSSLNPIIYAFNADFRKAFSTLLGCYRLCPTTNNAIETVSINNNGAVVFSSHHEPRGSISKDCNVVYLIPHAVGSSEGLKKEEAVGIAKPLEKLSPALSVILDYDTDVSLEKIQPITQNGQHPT
Sequence of human Adenosine A2a Receptor (AdoRA2a), ADORA2A (gene 135) (P29274 whole entry, looked up): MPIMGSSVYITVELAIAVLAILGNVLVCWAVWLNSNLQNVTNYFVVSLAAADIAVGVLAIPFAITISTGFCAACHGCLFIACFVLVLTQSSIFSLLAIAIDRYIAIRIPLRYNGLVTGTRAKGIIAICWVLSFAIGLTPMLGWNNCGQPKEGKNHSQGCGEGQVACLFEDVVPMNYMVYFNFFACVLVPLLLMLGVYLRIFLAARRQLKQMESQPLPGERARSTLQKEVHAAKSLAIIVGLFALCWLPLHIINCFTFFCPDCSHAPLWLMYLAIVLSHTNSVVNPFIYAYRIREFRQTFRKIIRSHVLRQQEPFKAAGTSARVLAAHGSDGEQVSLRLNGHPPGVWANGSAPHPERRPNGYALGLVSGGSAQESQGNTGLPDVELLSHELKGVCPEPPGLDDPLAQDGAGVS
Sequence of human Serotonin, 5-Hydroxytryptamine Receptor 6 (5HT6), HTR6 (gene 3362) (P50406 whole entry, looked up): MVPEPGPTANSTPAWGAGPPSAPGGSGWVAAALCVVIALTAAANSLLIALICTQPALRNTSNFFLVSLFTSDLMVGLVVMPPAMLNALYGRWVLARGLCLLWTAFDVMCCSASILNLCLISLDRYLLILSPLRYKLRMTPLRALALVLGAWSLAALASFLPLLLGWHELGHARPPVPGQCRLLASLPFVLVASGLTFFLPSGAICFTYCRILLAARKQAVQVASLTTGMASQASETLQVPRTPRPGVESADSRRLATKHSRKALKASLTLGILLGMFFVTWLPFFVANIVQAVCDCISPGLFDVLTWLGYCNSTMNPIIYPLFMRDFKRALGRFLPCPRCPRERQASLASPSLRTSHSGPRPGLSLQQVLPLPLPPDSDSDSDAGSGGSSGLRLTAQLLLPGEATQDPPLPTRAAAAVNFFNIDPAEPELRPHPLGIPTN
Sequence of human Sirtuin 3 (SIRT3), SIRT3 (gene 23410) (Q9NTG7 whole entry, looked up): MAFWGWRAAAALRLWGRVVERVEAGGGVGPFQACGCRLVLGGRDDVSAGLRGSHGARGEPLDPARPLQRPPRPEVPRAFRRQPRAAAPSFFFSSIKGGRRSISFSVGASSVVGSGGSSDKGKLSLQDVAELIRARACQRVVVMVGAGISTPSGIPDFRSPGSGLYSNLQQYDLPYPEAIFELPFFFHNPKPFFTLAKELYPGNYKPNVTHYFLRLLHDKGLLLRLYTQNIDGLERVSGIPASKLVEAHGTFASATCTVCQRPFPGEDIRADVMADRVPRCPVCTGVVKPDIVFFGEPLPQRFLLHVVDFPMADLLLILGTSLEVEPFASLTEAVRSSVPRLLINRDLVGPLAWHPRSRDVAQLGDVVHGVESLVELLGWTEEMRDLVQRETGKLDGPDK
Sequence of human Adrenergic, Alpha 2c Receptor (Adra2C), ADRA2C (gene 152) (P18825 whole entry, looked up): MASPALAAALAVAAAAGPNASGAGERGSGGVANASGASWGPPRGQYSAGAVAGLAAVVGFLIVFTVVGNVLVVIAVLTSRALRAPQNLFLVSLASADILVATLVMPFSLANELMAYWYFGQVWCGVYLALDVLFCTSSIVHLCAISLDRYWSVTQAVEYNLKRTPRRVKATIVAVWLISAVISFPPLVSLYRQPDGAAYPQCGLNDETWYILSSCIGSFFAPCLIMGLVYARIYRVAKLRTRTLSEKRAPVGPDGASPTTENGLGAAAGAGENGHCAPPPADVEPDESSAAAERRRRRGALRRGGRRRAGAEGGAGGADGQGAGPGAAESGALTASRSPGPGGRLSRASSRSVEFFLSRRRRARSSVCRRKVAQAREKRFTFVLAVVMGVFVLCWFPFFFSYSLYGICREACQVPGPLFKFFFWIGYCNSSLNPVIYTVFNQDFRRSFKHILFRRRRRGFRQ
Sequence of rabbit Imidazoline 2 Central (I2C), CKB (gene 100009085) (P00567 whole entry, looked up): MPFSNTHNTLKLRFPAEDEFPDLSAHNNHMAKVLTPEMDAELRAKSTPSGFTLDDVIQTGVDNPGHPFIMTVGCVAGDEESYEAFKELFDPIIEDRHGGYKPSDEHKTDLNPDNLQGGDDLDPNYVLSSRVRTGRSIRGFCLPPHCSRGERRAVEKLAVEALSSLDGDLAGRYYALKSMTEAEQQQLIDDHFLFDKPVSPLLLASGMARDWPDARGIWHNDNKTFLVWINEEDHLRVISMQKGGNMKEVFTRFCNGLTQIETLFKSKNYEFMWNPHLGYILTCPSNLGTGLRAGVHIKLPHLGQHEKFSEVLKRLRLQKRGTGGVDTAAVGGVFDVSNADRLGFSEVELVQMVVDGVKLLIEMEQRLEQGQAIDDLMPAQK

SMILES: COc1ccccc1NC(=O)CC(C)=O
- AC50 [1]: 14.6 µM (active)

SMILES: Cc1cc(O)c(C)c(C)c1O
- outcome [2]: inactive

SMILES: CC1=CC(C)C(C=O)C(C)C1 (stereo unspecified) (tested in a mixture with another compound)
- outcome [3]: inactive

SMILES: CCCCCCCCCCCCS
- AC50 [1]: 25 µM (active)

SMILES: CC(=O)c1ccc(C)cc1
- outcome [1]: inactive

SMILES: O=[N+]([O-])c1cc(N(CCO)CCO)ccc1NCCO
- outcome [3]: inactive

SMILES: CC(=O)CCC=C(C)CCC=C(C)C
- AC50 [1]: 43.3 µM (active)

SMILES: CC(C)(O)CCc1ccccc1
- outcome [1]: inactive

SMILES: CC/C(=C(\c1ccccc1)c1ccc(OCCN(C)C)cc1)c1ccccc1
- outcome [4]: inactive
- outcome [5]: inactive
- outcome [6]: inactive
- AC50 [7]: 22.9 µM (active)
- AC50 [8]: 19.1 µM (active)
- AC50 [9]: 6.95 µM (active)
- outcome [2]: inactive
- AC50 [10]: 6.32 µM (active)
- AC50 [11]: 4.89 µM (active)
- AC50 [12]: 9.54 µM (active)

SMILES: C=CCOCC(O)CO (stereo unspecified)
- AC50 [1]: 25 µM (active)

SMILES: O=C(c1ccc(OCCN2CCCCC2)cc1)c1c(-c2ccc(O)cc2)sc2cc(O)ccc12
- AC50 [4]: 17.4 µM (active)
- AC50 [13]: 25 µM (active)
- AC50 [5]: 10.3 µM (active)
- AC50 [14]: 3.07 µM (active)
- AC50 [6]: 1.02 µM (active)
- AC50 [8]: 5.18 µM (active)
- AC50 [9]: 3.5 µM (active)
- AC50 [2]: 0.508 µM (active)
- AC50 [10]: 3.57 µM (active)
- outcome [15]: inactive
- AC50 [11]: 2.27 µM (active)
- AC50 [16]: 6.13 µM (active)
- AC50 [17]: 9.52 µM (active)
- AC50 [18]: 10.5 µM (active)
- AC50 [12]: 2.78 µM (active)
- AC50 [19]: 11.8 µM (active)

SMILES: O=C1OCc2ccccc21
- outcome [16]: inactive

SMILES: CCCCCC1C(=O)CCC1CC(=O)OC (stereo unspecified)
- outcome [2]: inactive

SMILES: Cc1ccc(C(C)(C)O)cc1
- outcome [1]: inactive

SMILES: O=C1OC2(c3ccc(O)cc3Oc3cc(O)ccc32)c2ccccc21
- AC50 [1]: 18.2 µM (active)
- outcome [3]: inactive
- outcome [2]: inactive
